In PubChem BioAssay (Tox21):
Inconclusive results are not listed. Entries that show only a call come without a potency. Active and inactive are the calls of the source. Calls follow the shape of the dose curve; as a rule, active = well fitted activation curve with a large enough effect; inconclusive = small, poorly fitted or top-dose-only effect; inactive = flat fitted curve, though single readings scatter.

Test: qHTS assay to identify small molecule phospholipidosis (PLD) inducers (AID 1259344)
Conditions: HepG2 phospholipidosis, LipidTOX Red imaging, 24 h; series mostly up to 38.3 µM
Excerpt: National Center for Advancing Translational Sciences [NCATS]
Drug-induced Phospholipidosis (PLD) caused by cationic amphiphilic drugs is characterized by the appearance of unicentric or multicentric-lamellar bodies when viewed under electron microscope. Electron microscopy is the gold standard method for PLD detection, however, this method is time-consuming and labor intensive, making it unsuitable for evaluating a large set of compounds. A cell-based phospholipidosis assay has been developed using the LipidTox reagent in HepG2 cells and miniaturized into a 1536-well plate format. Drug induced phospholipid accumulation is stained with the LipidTox dyes in red color which then is determined using an automated high content screening system.
HepG2 cells are dispensed at 900 cells/3 uL/well into Collagen I-coated 1536-well black-wall/clear-bottom assay plates (Greiner Bio-One, Monroe, NC) using the Multidrop Combi 8 channel dispenser (Thermo Fisher, Waltham, MA, USA). The assay plates are incubated at 37 C for 4 hours to allow the cell attachment. 3 uL of 1:500 LipidTOX Red dye is added using the dispenser, and then 23 nL compounds are added via a Wako Pintool station (Wako Automation, San Diego, CA). Amiodarone, a known PLD inducer, was used as a positive control and DMSO was used as a negative control. The assay plates were then incubated at 37 C for 24 hours.
For fixations, 4 uL of 8% paraformaldehyde fixative solution containing 10 ug/mL Hoechst 33342 in Dulbecco's phosphate-buffered saline (DPBS) is added using a Kalypsys washer/dispenser (Kalypsys, San Diego, CA, USA). After incubation at room temperature for 30 min, the assay plates are washed once with DPBS using a Kalypsys washer/dispenser. The assay plates are then sealed and stored at 4 C before imaging. The fluorescence intensities (595 nm excitation, 615 nm emission for LipidTOX; 352 nm excitation, 461 nm emission for Hoechst 33342) are measured using an ImageXpress Micro Widefield High Content Screening System (Molecular Devices, Sunnyvale, CA, USA) with a 20x Plan Fluor objective. Images are acquired for one site in each well and analyzed with the MetaXpress software (Molecular Devices) using the Transfluor module. Several algorithmic outputs, such as pit count per well, pit count per cell, pit integrated intensity per well, and pit integrated intensity per cell, are used for quantitative image analysis for PLD.

| SMILES | Potency |
| --- | --- |
| CCCCCCCCOc1ccc(C(=O)c2ccccc2)c(O)c1 | inactive |
| c1ccc2[nH]c(-c3cscn3)nc2c1 | inactive |
| N[C@@H](Cc1c[nH]c2ccc(O)cc12)C(=O)O | inactive |
| CC(C)=CCC/C(C)=C/CO | inactive |
| O=C(OCc1ccccc1)c1ccccc1 | inactive |
| NC(=O)N1c2ccccc2C=Cc2ccccc21 | inactive |
| COC1=CC(=O)C[C@@H](C)[C@]12Oc1c(Cl)c(OC)cc(OC)c1C2=O | inactive |
| CC(C)(C)NCC(O)c1ccc(O)c(CO)c1 (stereo not given) | inactive |
| Cn1cnc2c1c(=O)[nH]c(=O)n2C | inactive |
| COc1cc(O)c(C(=O)c2ccccc2)cc1S(=O)(=O)O | inactive |
| COc1ccccc1O | inactive |
| COc1ccc(C(=O)c2ccccc2)c(O)c1 | inactive |
| OCCCc1ccccc1 | inactive |
| NC(=O)NO | inactive |
| CC(O)COc1ccccc1 (stereo not given) | inactive |
| Cc1cnc(NC(=O)C2=C(O)c3ccccc3S(=O)(=O)N2C)s1 | inactive |
| Cc1cccc(Nc2cc(Cl)nc(SCC(=O)O)n2)c1C | inactive |
| C[C@]12C[C@H](O)[C@H]3[C@@H](CCC4=CC(=O)CC[C@@]43C)[C@@H]1CC[C@@H]2C(=O)CO | inactive |
| CC1=C(/C=C/C(C)=C/C=C/C(C)=C/C(=O)O)C(C)(C)CCC1 | inactive |
| Cc1ccc(O)c(-n2nc3ccccc3n2)c1 | inactive |

| SMILES | Potency |
| --- | --- |
| CN/C(=C\[N+](=O)[O-])NCCSCc1ccc(CN(C)C)o1 | inactive |
| CCc1cc(C(N)=S)ccn1 | inactive |
| Cc1c(N(C)C)c(=O)n(-c2ccccc2)n1C | inactive |
| CCN1CCCC1=O | inactive |
| Cc1c(N(C)CS(=O)(=O)O)c(=O)n(-c2ccccc2)n1C | inactive |
| CCCCNC(=O)NS(=O)(=O)c1ccc(N)cc1 | inactive |
| CCCCCCCCCCCCCCCCCC(=O)OCC(O)CO (stereo not given) | inactive |
| NC(=O)N/N=C/c1ccc([N+](=O)[O-])o1 | inactive |
| CCCCCCCC(=O)OCC(O)CO (stereo not given) | inactive |
| C/C=C/c1ccc(O)c(OC)c1 | inactive |
| COc1ccc(O)cc1 | inactive |
| COc1cc(C=O)ccc1O | inactive |
| O=C(O)Cc1cccc2ccccc12 | inactive |
| NC(=O)c1ccc([N+](=O)[O-])cc1Cl | inactive |
| C#C[C@]1(O)CC[C@H]2[C@@H]3CCC4=CC(=O)CC[C@@H]4[C@H]3CC[C@@]21CC | inactive |
| CC(=O)OC/C=C(C)/C=C/C=C(C)/C=C/C1=C(C)CCCC1(C)C | inactive |
| C[C@]12C=CC(=O)C=C1CC[C@@H]1[C@@H]2C(=O)C[C@@]2(C)[C@H]1CC[C@]2(O)C(=O)CO | inactive |
| CCCCC/C(C=O)=C\c1ccccc1 | inactive |
| CC(C)Cc1ccc(C(C)C(=O)O)cc1 (stereo not given) | inactive |
| CCCCCCCCCCCCCC(=O)OC(C)C | inactive |
